# Active and inactive are the calls of the source. How the source made its calls: active means hit-call score of the fitted dose curve at least 0.9, where 1 is the maximum; inactive means score below 0.9.
# Target: human CDK2/CyclinA CMGC Kinase, CDK2 (gene 1017) (UniProt P24941)
# Experiment: ERF_FR_ENZ_hCDK2: Eurofins (ERF) Enzymatic Radiometric [Km ATP] KinaseProfiler LeadHunter Assay for human CDK2/CyclinA CMGC Kinase
# Description: ERF_FR_ENZ_hCDK2 is a biochemical, single-readout assay that uses extracted gene-proteins in a cell-free assay. Measurements were taken 0.5 hour after chemical dosing in a 96-well plate. See CDK2 /CyclinA Human CMGC Kinase Enzymatic LANCE Assay [Km ATP], Cerep.ERF_FR_ENZ_hCDK2 is an assay component calculated from the ERF_FR_ENZ_hCDK2 assay. It is designed to measure enzyme activity using a type of enzyme reporter as detected by fluorescence intensity with LANCE technology.Data from the assay component ERF_FR_ENZ_hCDK2 was analyzed at the assay endpoint, ERF_FR_ENZ_hCDK2, in the positive analysis fitting direction relative to DMSO as the negative control and baseline of activity. Using a type of enzyme reporter, loss-of-signal activity can be used to understand changes in enzymatic activity as they relate to gene CDK2. To generalize the intended target to other relatable targets, this assay endpoint is annotated to the kinase intended target family, where the subfamily is serine/threonine kinase.
# CDK2/cyclinA (h) is incubated with 8 mM MOPS pH 7.0, 0.2 mM EDTA, 0.1 mg/mL histone H1, 10 mM MgAcetate and [gamma-33P]-ATP (specific activity and concentration as required). The reaction is initiated by the addition of the Mg/ATP mix. After incubation for 40 minutes at room temperature, the reaction is stopped by the addition of phosphoric acid to a concentration of 0.5%. […]
row,Compound,outcome
1,O=C(/C=C/c1ccc(O)cc1)CC(=O)/C=C/c1ccc(O)cc1,inactive
2,COc1cc(CCC(=O)CC(=O)CCc2ccc(O)c(OC)c2)ccc1O,inactive
